Most compounds without a hit are left out; they make up all but 4.6% or so of the library.
TRHR ag: agonists of human TRH receptor. activation, % at 2 µM. TRHR cells, calcium flux fluo-8, FDSS agonist mode. 0.18% of 360,000 active; further: 0% is about no effect
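TRHR-expressing cells, plated overnight in medium with 10% serum, were loaded with fluo-8 calcium dye at room temperature. After a 10 s baseline, library compound was pin-added and calcium release was recorded kinetically (ex 480/em 530) as agonist response.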
D1 antag: antagonists of human D1 dopamine receptor; 3.2% of 360,000 active; activity change, negative = inhibition, % at 10 µM; HEK293 TREx D1 cells, calcium flux, dopamine EC80; hits give low values; in the data active means activity change below about -30%; further: on the % scale 0 is the no-effect control and ±100 the full control effect
Target sequence (P21728 whole entry, looked up): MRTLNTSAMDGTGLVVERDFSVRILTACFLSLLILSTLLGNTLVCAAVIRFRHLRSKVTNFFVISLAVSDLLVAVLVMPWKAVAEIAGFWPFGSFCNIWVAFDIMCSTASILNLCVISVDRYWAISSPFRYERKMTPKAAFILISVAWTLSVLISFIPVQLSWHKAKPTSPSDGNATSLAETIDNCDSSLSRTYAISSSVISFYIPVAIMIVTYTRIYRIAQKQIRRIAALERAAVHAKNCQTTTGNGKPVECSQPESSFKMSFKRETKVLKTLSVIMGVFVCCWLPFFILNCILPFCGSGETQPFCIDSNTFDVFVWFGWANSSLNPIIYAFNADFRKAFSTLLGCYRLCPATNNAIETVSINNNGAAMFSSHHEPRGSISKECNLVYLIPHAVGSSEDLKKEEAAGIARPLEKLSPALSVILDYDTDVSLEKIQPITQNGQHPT
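Calcium flux readout: force-coupled, inducible Hek293 Trex D1 line, cells induced overnight at 30 C with tetracycline, dye-loaded 30–90 min at RT. Antagonism scored against EC80 dopamine challenge given 180 s after compound.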
D1 PAM: human D1 dopamine receptor positive modulation; AID 504651; 0.036% of 360,000 active; potentiation, % at 10 µM; HEK293 TREx D1 cells, calcium flux, dopamine EC20 potentiation; in the data active means potentiation above about 30%; further: 0% is about no effect
D1 agonist: agonists of human D1 dopamine receptor; 1% of 360,000 active; activation, % at 2 µM; P21728; HEK293 T-REx D1 cells, calcium flux, agonist mode; further: 0% is about no effect
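Agonism was scored from calcium flux recorded over 180 s (1 read/s) after pintool compound addition, following a 10-cycle baseline. Cells were inducible force-coupled HEK293 TREx D1, plated overnight at 30 C and loaded with no-wash calcium dye.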
TRHR enhancer: TRH receptor (human) allosteric enhancement | P34981 | 0.66% of 360,000 active | enhancement, % at 2 µM | TRHR cells, fluo-8 calcium fluorescence, EC20 TRH enhancement; in the data active means enhancement above about 30%; further: 0% is about no effect
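TRHR-expressing cells loaded with fluo-8 calcium dye were read kinetically (ex 480/em 530) during compound addition, then stimulated with an EC20 of TRH (10 nM final). Enhancement of the Gq-mediated intracellular calcium response was scored.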
An asterisk follows results filed as active; . = not tested or not shown; ! = a repeat was not active. Unless noted, no stated cut-off is given here; in the data, active means activation above about 30%; inactive means the rest.

SMILES	TRHR ag	D1 antag	D1 PAM	D1 agonist	TRHR enhancer
c1coc(-c2nc3cc4ccccc4cc3nc2-c2ccco2)c1	0.2	4.9	-3.6	5.3	1.0
CCCc1ccc(C(C)NC(=S)NCc2ccc(F)cc2)cc1 (configuration not stated)	9.1	-1.2	-4.9	79.5*	-3.0
COc1cc(/C=C2\SC(=O)NC2=O)ccc1Oc1cnccn1	1.0	-40.8*	-0.1	-0.6	-3.3
O=[N+]([O-])c1ccc(N2CCN(C(=S)Nc3cccc(F)c3)CC2)cc1	0.7	-37.6*	-4.0	12.2	-2.6
Cc1cccc(NC(=O)C2(c3ccccc3)CC2(Cl)Cl)c1 (configuration not stated)	-0.5	-63.8*	-15.7	24.9	6.9
O=C(NCc1ccccc1)c1ccc(CS(=O)(=O)c2c(Cl)cccc2Cl)o1	-0.6	-4.3	-2.6	2.0	-10.2
N#Cc1ccccc1Cn1c(SCC(=O)NCc2ccccc2)nc2ccccc21	-1.0	0.0	-0.1	2.4	-6.4
O=C(Nc1nc(Nc2cc(F)cc(F)c2)nc(NC2CCCC2)n1)OCc1ccccc1	1.2	9.5	-4.5	7.3	-3.2
COC(=O)[C@@H]1C[C@@]2(O)[C@@H](O)[C@@H](O)[C@@H](O)C[C@H]2N1CC1CCCCC1	-0.1	-55.6*	-0.4	13.0	7.1
CCOC(=O)C1=C(CN2CCC(C)CC2)NC(=O)NC1c1ccc(F)cc1 (configuration not stated)	0.3	-13.5	-0.7	0.0	7.1
COc1ccc(C(=O)NC(C(=O)NCc2ccccc2OC)C(C)C)cc1 (configuration not stated)	1.1	-12.8	-7.8	-0.6	-3.1
CSc1ccccc1C(=O)NC1CCSc2ccccc21 (configuration not stated)	-1.6	-41.0*	-3.9	-0.7	-11.7
Cc1ccc([N+](=O)[O-])cc1NC(=O)Nc1ccc(S(N)(=O)=O)cc1	0.8	-79.0*	-18.4	6.5	9.4
CCN(CC)c1ccc(C(=O)OCc2cc(=O)oc3cc(O)ccc23)cc1	-0.1	-32.6*	-10.9	1.8	-6.3
CCCCNC(=S)Nc1ccc([N+](=O)[O-])cc1	0.6	-33.0*	-6.2	19.4	-8.9
CCOC(=O)c1c(Oc2ccc(OC)cc2)nnc(-c2ccccc2)c1-c1ccccc1	0.9	-2.1	-1.1	6.5	-13.8
O=C(Nc1ccc(S(=O)(=O)N2CCOCC2)cc1)c1ccc(S(=O)(=O)N2CCOCC2)cc1	1.0	2.1	-0.2	1.9	7.6
O=C1/C(=C/c2ccncc2)SC(=S)N1C1CCS(=O)(=O)C1 (configuration not stated)	1.3	-6.5	-0.9	0.5	1.2
Cc1ccc(SCc2cc(=O)[nH]c(Nc3nc(C)c4cccc(C)c4n3)n2)cc1	0.2	5.0	-4.6	2.5	1.4
CCCC(C(=O)Nc1ccncc1)c1ccccc1 (configuration not stated)	0.8	-39.8*	-6.3	9.5	-10.6
COc1ccc(OCCn2nnc3sc4c(c3c2=O)CCC(C(C)(C)C)C4)cc1 (configuration not stated)	-0.1	-10.0	-1.0	1.4	0.6
COc1ccc(Br)c2c1-c1nc(NC(=O)c3ccccc3F)sc1C2	0.6	22.5	1.9	1.3	6.3
CCc1ccc(-c2nn(CC(=O)NCc3ccccc3)c3c2cnc2ccc(F)cc23)cc1	0.0	-17.3	1.8	2.2	4.1
CCc1ccc(Nc2n[n+](-c3ccccc3)c(-c3ccc(N(CC)CC)cc3)s2)cc1	5.8	-10.5	-0.7	24.4	-8.3
COc1ccc(/C=C2\N=C3CCCCCN3C2=O)cc1OC	-0.6	7.7	-2.4	0.9	-2.6
SMILES	TRHR ag	D1 antag	D1 PAM	D1 agonist	TRHR enhancer
COc1ccc(C2c3c(-c4ccccc4)n[nH]c3C(=O)N2c2ccc(C(=O)O)cc2)c(OC)c1 (configuration not stated)	0.6	-34.6*	-3.3	-1.3	2.9
CCOc1ccc(S(=O)(=O)N2CCN(c3cccc(C(F)(F)F)c3)CC2)cc1OCC	0.6	-10.2	-0.8	3.5	1.5
Cc1nnc(SCC2=C(C(=O)O)N3C(=O)C(NC(=O)c4cccc(F)c4F)C3SC2)s1 (configuration not stated)	1.6	-73.3*	-9.3	1.6	8.1
COc1cccc(-c2nc(SCC(=O)NCC3CCCO3)c(-c3ccc(C)cc3)[nH]2)c1 (configuration not stated)	2.0	11.6	-1.0	-1.3	0.5
Cc1cc(C)cc(-n2ccnc2SCC(=O)Nc2nnc(C)s2)c1	-0.2	-21.9	1.0	1.4	-3.2
O=[N+]([O-])c1ccc(-n2ccnc2)cc1	0.5	-38.3*	-9.2	1.6	0.0
CC(C)c1ccc(C(=O)NNC(=O)C2C3CCC(C3)C2C(=O)O)cc1 (configuration not stated)	-0.7	-74.8*	-3.5	-0.2	-1.1
NC(=O)c1ccc(N2CCN(c3ccccc3F)CC2)c([N+](=O)[O-])c1	-0.6	-18.6	0.3	4.8	9.2
O=C1C(Cl)=C(NCCN2CCCCC2)C(=O)c2ccccc21	0.1	-5.6	-5.5	0.6	0.0
O=C(CCCn1c(SCC(=O)NCC2CCCO2)nc2ccccc2c1=O)NCc1ccccc1 (configuration not stated)	-0.5	-1.1	-0.1	2.4	-7.6
O=C(C1CC1)N1CCc2cc(Br)cc(S(=O)(=O)NCc3ccco3)c21	-0.1	-31.2*	3.7	1.1	3.5
COC(=O)c1cc(NC(=O)Nc2ccc3snnc3c2)cc(C(=O)OC)c1	0.1	-13.4	-3.7	6.8	3.3
O=C(Nc1ccccc1)Nc1ccccc1	2.9	-32.6*	-4.2	8.5	-0.5
COc1ccc2nc(-c3ccccc3)cc(OC)c2c1	-0.5	-60.5*	-5.8	0.5	5.7
CCCCc1nc2ccccc2n2c(-c3ccc(C)cc3)c3c(=O)n(C)c(=O)n(C)c3c12	-0.8	4.0	-5.5	-1.1	4.4
Cc1cc(OCC(=O)Nc2ccncc2)ccc1Cl	0.3	-38.5*	-2.8	19.6	-13.8
CCc1cccc(C)c1NC(=O)Cn1c(=O)cc(C(F)(F)F)c2c(C)nn(C)c21	-0.4	20.9	-1.1	-0.1	-1.1
CCN(Cc1ccccc1)C(=O)c1ccc(C(=O)N(CC)Cc2ccccc2)cc1	-0.3	-62.0*	0.8	3.6	-5.5
CCSC1=N/C(=C\c2cccnc2)C(=O)N1c1ccccc1	0.2	-68.4*	-17.5	0.6	7.5
COc1ccc(OC)c(CNC(=O)c2cnc3c(C)cccn3c2=O)c1	-0.4	15.9	2.1	0.5	4.7
CC(C)c1nnc(SCC(=O)NC(C)(C)C)n1C	0.7	-2.8	2.3	2.0	-0.7
COc1ccc(-c2nc(NC(=O)Cn3cnnn3)sc2C)cc1	0.7	-9.3	-7.0	0.8	-8.7

Screening results (PubChem)
